Screening data as filed in PubChem BioAssay.
Pf growth 96h: inhibits malaria parasite growth, 96 h; P. falciparum luciferase reporter growth, 96 h; Potency, µM (series often up to 28.7 µM), for inactives: at the top dose activity change, negative = inhibition, hits mostly inhibitors; 320,000 compounds, 6.9% hits; AID 504834; note: potency is the fitted concentration of half-maximal effect; % is set by controls: 0 for no effect and ±100 for the full control effect
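P. falciparum expressing integrated firefly luciferase, in erythrocytes at 2% hematocrit, 0.05% parasitemia, incubated with compounds 96 h at 37 C, 5% CO2. Growth inhibition read as loss of luminescence; two-generation exposure targets delayed-death apicoplast inhibitors.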
Pf growth 48h: inhibits P. falciparum growth in the first generation, 48 h | P. falciparum luciferase growth in erythrocytes, 48 h | Potency, µM (series often up to 28.7 µM), inactives show at the highest dose activity change, negative = inhibition, usual class: inhibitors | 310,000 compounds, 5.9% hits | AID 504832; note: potency is the fitted concentration of half-maximal effect; % is set by controls: 0 for no effect and ±100 for the full control effect
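Read-out is firefly luciferase luminescence from an integrated reporter in P. falciparum, so falling signal marks reduced parasite growth. Infected erythrocytes were at 2% hematocrit and 0.1% parasitemia (final) in Albumax-supplemented RPMI 1640.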
Shiga inhibitor: inhibitors of Shiga toxin in Vero cells. Vero cells, Shiga toxin protein synthesis inhibition reporter. inhibition, % at 38.7 µM. 290,000 compounds, 9.2% hits; in the data active = inhibition mostly above about 28%, no sharp cut-off; inactive = mostly below about 43%; note: 0% is about no effect
CHX counter: counter-screen for Shiga toxin inhibitors: cycloheximide protein synthesis inhibition | max response, % | AID 2314 | cell reporter, cycloheximide protein synthesis inhibition counterscreen | 300,000 compounds, 12% hits; in the data active = max response mostly above about 13%, no sharp cut-off; inactive = mostly below about 14%; note: read at 38.3 µM for the half of the compounds with a filed dose; 0% is about no effect
LmPK inh: inhibitors of Leishmania mexicana pyruvate kinase; purified LmPK, Kinase-Glo ATP luminescence, 1 h; Potency, µM (doses to about 57.5 µM), for the others: at the top dose activity change, negative = inhibition, hits mostly inhibitors; 290,000 compounds, 0.37% hits; Q27686; AID 1721; note: potency is the fitted concentration of half-maximal effect; % is set by controls: 0 for no effect and ±100 for the full control effect
Target sequence (Q27686 whole entry, looked up): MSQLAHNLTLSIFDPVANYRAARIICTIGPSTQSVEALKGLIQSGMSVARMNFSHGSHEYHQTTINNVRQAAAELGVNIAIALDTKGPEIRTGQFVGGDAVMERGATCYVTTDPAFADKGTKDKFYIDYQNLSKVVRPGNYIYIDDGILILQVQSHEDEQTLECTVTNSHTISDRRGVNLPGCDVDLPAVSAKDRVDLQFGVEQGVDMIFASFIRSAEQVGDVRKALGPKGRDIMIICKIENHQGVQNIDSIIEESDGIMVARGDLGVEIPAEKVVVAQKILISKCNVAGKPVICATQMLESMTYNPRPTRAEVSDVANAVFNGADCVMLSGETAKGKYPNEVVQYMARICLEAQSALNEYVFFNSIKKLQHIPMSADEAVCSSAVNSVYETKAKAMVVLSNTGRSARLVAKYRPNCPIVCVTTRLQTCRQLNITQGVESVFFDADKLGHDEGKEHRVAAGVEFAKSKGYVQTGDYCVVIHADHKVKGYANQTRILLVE
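qHTS format; LmPK 0.1 nM; substrates PEP 0.5 mM and ADP 0.1 mM. One-hour room-temperature incubation, then coupled luciferase luminescence; 0.5 nM enzyme wells mark activation.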
* = called active by the depositor; i = inactive; ? = inconclusive; . = no result shown; [ ] = dose if it differs, or a comment. An excerpt weighted towards active compounds, which were near 22% of everything screened. Unless noted, calls come from the whole dose curve; as a rule, active = well fitted inhibition curve with a large enough effect; inconclusive = small, poorly fitted or top-dose-only effect, or another doubt; inactive = no such curve, though single readings can be large or run the other way.

SMILES	Pf growth 96h	Pf growth 48h	Shiga inhibitor	CHX counter	LmPK inh
CCN1CCN(c2ccc(S(=O)(=O)N3CCOCC3)cc2NC(=O)C(C)Oc2ccc(Cl)cc2)CC1 (centres undefined)	?	11.7µM*	.	.	.
O=C(Cc1n[nH]c(=O)c2ccccc12)Nc1cc(C(F)(F)F)ccc1-n1cncn1	6.5%	?	.	.	.
CCOC(=O)N1CCN(CC(O)COc2ccc(C)c(C)c2)CC1 (centres undefined)	23.9%	-3.4%	-10.9	-2.2	1.2%
CCOC(=O)c1c(C)n(C)c2ccc(OCC(O)CN(CC)CC)cc12 (centres undefined)	5.86µM*	.	-16.8	-2.5	14.7%
CCO[C@@H]1OC(C(=O)NCc2nc3ccccc3[nH]2)=C[C@H](c2ccccc2)[C@H]1CCCO	?	?	-20.0	-1.8	3.1%
Cc1cccc(NC(=O)CSc2nccn2Cc2ccco2)c1C	44.7%	26.0%	53.3	17.7*	-5.2%
O=C(CSCc1ccccc1Cl)N/N=C/c1ccco1	13.1µM*	16.5%	46.5	13.4	1.1%
Cc1ncoc1C(=O)N1CCc2c([nH]c3ccccc23)C1C(C)(C)C (centres undefined)	?	?	9.6	2.4	2.6%
CC(=O)Nc1ccc(C(=O)NC2CCSc3ccccc32)cc1 (centres undefined)	9.7%	11.0%	12.9	13.8*	-4.7%
CC(=O)Oc1ccc2ccccc2c1C(NC(=O)Cc1ccccc1)c1ccccc1Cl (centres undefined)	27.5%	2.62µM*	-6.0	3.6	-0.5%
Cc1ccc2nc(NC(=O)C3CCN(S(=O)(=O)c4cnc[nH]4)CC3)sc2c1	11.7µM*	59.6%	6.1	-1.7	4.3%
CCc1ncc(CN2CCC(C(=O)Nc3cccc(-c4cscn4)c3)CC2)cn1	?	-19.1%	17.2	-0.6	1.0%
Cc1ccc([C@@H]2[C@@H]3C(=O)N(C)C(=O)[C@@H]3[C@]3(C)C(=O)N(Cc4ccc(-c5ccccc5)cc4)CC(=O)N23)o1	35.0%	17.7%	-6.0	1.5	-4.1%
COc1ccc(/C=N/NC(=O)c2c(Br)cnn2C)c2ccccc12	-22.3%	-14.5%	7.0	-0.3	-3.8%
N/C(=N/OC(=O)c1ccccc1Cl)c1nonc1N	-9.6%	57.0%	90.1*	38.1*	0.6%[11.5 µM]
COC(=O)[C@@]12CCCN1[C@H](c1ccc(-c3ccccc3)cc1)[C@@H]1C(=O)N(C)C(=O)[C@@H]12	?	7.38µM*	.	.	.
CC(C)c1ccc(NC(=O)c2n[nH]c(=O)c3ccccc23)cc1	8.28µM*	107.8%	44.4*	45.1*	6.9%
COc1ccc(COc2cc(-c3cccc(OC)c3)nc3ccc(NC(=O)c4cccnc4)cc23)cc1	2.33µM*	2.94µM*	-6.5	2.3	0.7%
O=C(NC(O)C(=O)c1ccccc1)c1ccccn1 (centres undefined)	-5.0%	-19.5%	38.4*	25.8*	-6.8%
O=C(CCN1C(=O)C2C3C=CC(C3)C2C1=O)N1CCCCC1 (centres undefined)	?	?	0.5	-1.3	-0.5%
CNc1ccc(Br)cc(C(=O)/C=C/c2cccc(OC)c2OC)c1=O	?	?	4.5	-1.9	-0.5%
CC(C)[C@H](NC(=O)N1CC(=O)Nc2ccccc21)C(=O)N1CCC[C@@H]1C(=O)O	-2.3%	-4.2%	9.4	12.5	-11.6%
CC(=O)O[C@@H]1C[C@H]2C(C)(C)C(=O)C=C[C@]2(C)[C@H]2CC[C@@]3(C)[C@H](c4ccoc4)OC(=O)[C@H]4O[C@]43[C@@]21C	3.29µM*	1.65µM*	30.5	1.9	2.5%
C=Cc1cc(F)c(S(=O)(=O)N2CCN(S(=O)(=O)c3ccc4c(c3)OCCO4)CC2)cc1F	.	.	-12.9	-9.6	.
COc1ccc(N2CCN(c3nccs3)CC2)cc1	90.0%	73.7%	71.7*	37.1*	-0.4%
SMILES	Pf growth 96h	Pf growth 48h	Shiga inhibitor	CHX counter	LmPK inh
c1ccc2sc(SSc3nc4ccccc4s3)nc2c1	-2.6%	19.5%	.	.	.
CC(=O)Nc1ccccc1OCC(=O)c1ccc2c(c1)OCO2	50.0%	123.3%	79.1*	42.7*	1.4%
CC1(C)OC(=O)C=C[C@]2(C)[C@H]3CC[C@@]4(C)[C@H](c5ccoc5)OC(=O)[C@H]5O[C@]54[C@]3(C)C(=O)C[C@@H]12	-20.0%	-21.1%	.	.	.
O=C1CC(c2ccc3c(c2)OCO3)c2cc(O)ccc2O1 (centres undefined)	.	.	i	-1.4	.
C=CCn1c(SCc2cc(=O)n3ccsc3n2)nc2scc(C3CC3)c2c1=O	4.15µM*	?	-6.1	-4.7	1.8%
CCOC(=O)CC(=O)CSc1nc2ccc(OC)cc2cc1C	33.2%	?	50.6*	20.6*	4.6%
CCC(C)c1ccc(OCC(=O)Nc2ccc3c(c2)C(=O)NC3=O)cc1 (centres undefined)	?	1.0%	-2.6	-3.1	-2.3%
C/C(=N\NC(=O)C(c1ccccc1)c1ccccc1)c1ccccn1	2.33µM*	2.33µM*	-0.7	-3.1	-0.1%
